The list is not random: actives were taken first. Their share in the collection is about 2.9%.
PAFAH2 inh = PAFAH2 enzyme inhibitors, primary screen, biochemical, fluorescence polarization, human; Platelet-activating factor acetylhydrolase 2, cytoplasmic (Homo sapiens), Q99487; recombinant PAFAH2, FP-rhodamine activity probe; inhibition, % at 3.39 µM; 340,000 compounds, 0.99% hits;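 active means inhibition above the mean over all tested compounds plus 3 SD, cut at about 30% in these data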;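 further: inhibitors block probe labeling of enzyme so polarization drops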
PME-1 primary = PME-1 inhibitors via competitive probe labeling, primary screen, biochemical, fluorescence polarization, FP-Rh probe, HTS; recombinant PME-1; Protein phosphatase methylesterase 1 (Homo sapiens), Q9Y570; AID 2130, 2009; inhibition, % at 5.9 µM; 320,000 compounds, 0.53% hits;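 active means inhibition above the campaign mean of all compounds plus 3 SD, cut at about 26% in these data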;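 further: competitive labeling of PME-1 active site by serine hydrolase directed probe; inhibitors block probe labeling so polarization falls and inhibition rises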
PAFAH1B3 inh = PAFAH1B3 enzyme inhibitors, primary screen, biochemical, fluorescence polarization, human; Platelet-activating factor acetylhydrolase IB subunit alpha1 (Homo sapiens), Q15102; recombinant PAFAH1B3, FP-rhodamine probe; inhibition, % at 3.39 µM; 340,000 compounds, 0.28% hits; AID 492972, 2010;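 active means inhibition above the screen-wide average of all tested compounds plus 3 SD, cut at about 25% in these data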
Target sequence (Q15102 whole entry, looked up): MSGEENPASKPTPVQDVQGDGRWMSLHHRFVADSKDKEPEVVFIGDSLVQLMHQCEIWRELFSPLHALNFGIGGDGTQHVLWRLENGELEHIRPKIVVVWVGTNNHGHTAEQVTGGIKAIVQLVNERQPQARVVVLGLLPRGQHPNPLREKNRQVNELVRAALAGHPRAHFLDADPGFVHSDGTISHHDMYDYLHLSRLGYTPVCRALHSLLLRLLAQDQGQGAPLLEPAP
PAFAH1B2 FP inh = PAFAH1B2 enzyme inhibitors, primary screen, biochemical, fluorescence polarization, human. 340,000 compounds, 1.2% hits. inhibition, % at 3.39 µM. recombinant PAFAH1B2, FP-rhodamine activity probe. Platelet-activating factor acetylhydrolase IB subunit alpha2 (Homo sapiens), P68402;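 active means inhibition above the mean of all tested compounds plus 3 SD, cut at about 24% in these data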
Target sequence (P68402 whole entry, looked up): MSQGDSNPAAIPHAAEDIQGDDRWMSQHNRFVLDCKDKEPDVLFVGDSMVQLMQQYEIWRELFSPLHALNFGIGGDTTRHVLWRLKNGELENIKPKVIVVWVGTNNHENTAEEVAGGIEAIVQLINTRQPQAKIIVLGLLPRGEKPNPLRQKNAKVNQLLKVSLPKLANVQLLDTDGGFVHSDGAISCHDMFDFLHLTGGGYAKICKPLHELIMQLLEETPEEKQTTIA
pPAFAH FP inh = pPAFAH enzyme inhibitors, primary screen, biochemical, fluorescence polarization, human. recombinant pPAFAH, FP-rhodamine probe fluorescence polarization. inhibition, % at 3.39 µM. 330,000 compounds, 1.5% hits;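 active means inhibition above the mean inhibition across the screen plus 3 SD, cut at about 25% in these data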;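 further: inhibitors block binding of the rhodamine activity-based probe so polarization drops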
Fam108B inh = mouse Fam108B serine hydrolase inhibitors, primary screen, counter-screen for RBBP9 inhibitor project, biochemical, fluorescence polarization | recombinant Fam108B, FP-Rh probe fluorescence polarization | inhibition, % at 9.51 µM | 300,000 compounds, 0.33% hits;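 active means inhibition above the screen mean inhibition plus 3 SD, computed separately per campaign, cut at about 18% in these data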;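 further: inhibitors lower polarization as less probe binds the enzyme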
Large screens that a line does not name were inactive.

Nc1c(C(=O)NCc2ccco2)c2nc3ccccc3nc2n1CCN1CCOCC1	PME-1 primary 28
COc1cccc(CC(=O)N2CCN(Cc3cccc(Cl)c3)CC2)c1	none
c1ccc2nc(OCCN3CC3)ccc2c1	none (no result: PAFAH2 inh, PAFAH1B3 inh, PAFAH1B2 FP inh)
CCC(=O)c1ccc(OC(=O)N(C)c2ccccc2)cc1	none (no result: PAFAH2 inh, PAFAH1B3 inh, PAFAH1B2 FP inh)
O=[N+]([O-])c1ccc(N2CCCC2)c2ccncc12	none
CN(C)[C@@H]1C(=O)C(C(N)=O)=C(O)[C@@]2(O)C(=O)C3=C(O)c4c(O)ccc(Cl)c4[C@@](C)(O)[C@H]3C[C@@H]12	pPAFAH FP inh 30
Nc1ccc2cc(Br)ccc2c1	PAFAH1B2 FP inh 54
CC[C@H]1CC2CN3CCc4c([nH]c5cc(OC)ccc45)[C@](C(=O)OC)(C2)[C@H]13	none (no result: PAFAH2 inh, PAFAH1B3 inh, PAFAH1B2 FP inh)
O=C1NC(=O)N(Cc2ccccc2)C(=O)/C1=C/C=C/c1ccco1	none
CCCn1ncc(CN2CCCC(C(=O)c3cccc(OC)c3)C2)c1C (stereo not given)	none
c1ccc2c(CNC3CCCCC3)c[nH]c2c1	none (no result: PAFAH2 inh, PAFAH1B3 inh, PAFAH1B2 FP inh)
Cc1ccc(OCCOc2cccc(C=C3C(=O)NC(=O)NC3=O)c2)cc1	PAFAH1B2 FP inh 39
Nc1ccc(C2(c3ccc(N)cc3)CCCCC2)cc1	PAFAH1B2 FP inh 38
COc1cccc(OC)c1C1=NCC(=O)Nc2c1oc1ccc(Br)cc21	PME-1 primary 45
O=c1[nH]c(=S)[nH]c(O)c1N=Nc1ccc(S(=O)(=O)N2CCc3ccccc32)cc1	PME-1 primary 36
O=c1[nH]c(=O)n(-c2cccc(F)c2)c(O)c1/C=C1\C=Nc2ccccc21	PAFAH1B2 FP inh 25
O=C1NC(=O)[C@]2(Cc3ccccc3N3CCN(c4ccccc4)CC32)C(=O)N1c1ccccc1 (stereo not given in full)	pPAFAH FP inh 28
COc1ccc(C2NCCc3[nH]cnc32)cc1 (stereo not given)	none
Nc1ccc(Br)cc1	none (no result: PME-1 primary, pPAFAH FP inh, Fam108B inh)
Cc1cc(=O)oc2cc3c(cc12)CCCN3	none
S=C1CN=C(c2ccccc2)c2cc(Cl)ccc2N1	none
COc1cccc(-n2c(/C=C/c3ccc(O)c(O)c3)nc3ccccc3c2=O)c1	pPAFAH FP inh 33
CC(C)c1ccc(N2C(=O)NC(=O)/C(=C\C=C\c3ccco3)C2=O)cc1	pPAFAH FP inh 29 (no result: PAFAH2 inh, PAFAH1B3 inh, PAFAH1B2 FP inh)
CC[n+]1c(-c2ccccc2)c2cc(N)ccc2c2ccc(N)cc21	PAFAH2 inh 82, PAFAH1B3 inh 90, PAFAH1B2 FP inh 65 (no result: PME-1 primary, pPAFAH FP inh, Fam108B inh)
CCCCOc1ccc(CCN)cc1Cl	none
C=CCn1c(=O)c(C=Nc2c(OC)cccc2[N+](=O)[O-])c(O)n(CCCC)c1=O	none
COC(/C(C)=C/C=C/C(C)=C/c1coc(C)n1)C(C)C1CC(O)C2(C)OC2C=CC(C)C2CC(CC(=O)O2)CC2OC2C(=O)O1 (stereo not given)	none (no result: PME-1 primary, pPAFAH FP inh, Fam108B inh)
CN1C(=O)NC(=O)[C@]2(Cc3ccccc3N3CCN(c4ccccc4)CC32)C1=O (stereo not given in full)	none
CC1(CCO)C(=O)NC(=S)NC1=O	none (no result: PME-1 primary, pPAFAH FP inh, Fam108B inh)
CC(C)OCCCNC(=O)c1c(N)n(CC2CCCO2)c2nc3ccccc3nc12 (stereo not given)	PAFAH1B3 inh 55, PAFAH1B2 FP inh 26
COc1cc2c(cc1OC)C(C(=O)NC(C)C)C1CCCCN1C2=O (stereo not given)	none
COc1cccc(C2CCN(CC(=O)Nc3cc(Cl)ccc3OC)CC2O)c1 (stereo not given)	pPAFAH FP inh 33
CCOC(=O)C1CCCN(c2ccc([N+](=O)[O-])c3nonc23)C1 (stereo not given)	PAFAH2 inh 46, PAFAH1B3 inh 39, PAFAH1B2 FP inh 50 (no result: PME-1 primary, pPAFAH FP inh, Fam108B inh)
Nc1c(C(=O)NCc2ccco2)c2nc3ccccc3nc2n1Cc1ccccc1	none
CCc1ccc2nc(N3CCC(C(=O)N4CCC5(CC4)OCCO5)CC3)sc2c1	pPAFAH FP inh 29
C[C@H]1CC[C@@]2(C)[C@@H](CC[C@@H]3[C@@H]2CC[C@]2(C)[C@@H](O)CC[C@@H]32)C1	none
Cc1ccc2nc(N3CCC(C(=O)N4CCC5(CC4)OCCO5)CC3)sc2c1	none
O=C1CN=C(c2ccccc2)c2oc3ccc(Br)cc3c2N1	none

Bioassay records deposited in PubChem BioAssay by The Scripps Research Institute Molecular Screening Center.
